Measured values: PubChem BioAssay (Tox21)
Several values for one entry are separate records, joined by “and”; a condition that tells them apart may be missing. Equal entries are not always repeated. Results filed as inconclusive are left out. Entries that show only a call come without a potency. Some structures have more than one record in an assay (separate samples or runs), and their calls can disagree. Activity calls are given as the source filed them. Unless noted, calls come from the whole dose curve; as a rule, active = well fitted curve in the direction sought with a large enough effect in the repeat runs; inconclusive = weak or mixed curves; inactive = no such curve, though single readings can be large; an effect the other way counts as inactive or inconclusive.

What was measured:
[1] = qHTS assay to identify small molecule antagonists of the sonic hedgehog signaling (Shh) pathway (AID 1259369; calls by dose curve; note: nearly all actives have a fitted effect of over 45% in size; note: potency is the fitted concentration of half-maximal effect)
How it was run: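 Conditioned medium drives Shh signalling in 3T3Gli1-Luc cells; compounds in DMSO co-applied, 24hr at 37 C, then luciferase luminescence.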

[2] = qHTS assay to identify small molecule agonists of the androgen receptor (AR) signaling pathway in the presence of an antagonist - cell viability counter screen (AID 1259379); note: nearly all actives have a fitted effect of over 25% in size; note: potency is the fitted concentration of half-maximal effect
How it was run: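 A CellTiter-Fluor read-out measured viability of MDA-kb2 reporter cells (MMTV promoter with AR and GR response elements). Treatment: nilutamide 3.0uM final with compounds at 15 concentrations, 16 hr, 37C, 0% CO2.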

[3] = qHTS assay to identify small molecule agonists of the estrogen receptor beta (ER-beta) signaling pathway - cell viability counter screen (AID 1259380); note: nearly all actives have a fitted effect of over 30% in size; note: potency is the fitted concentration of half-maximal effect
How it was run: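 Cells used were ER-beta-UAS-bla HEK293T in medium with 2% charcoal-stripped FBS. They were treated for 16 hr at 37C. Viability came from CellTiter-Glo luminescence.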

[4] = qHTS assay to identify small molecule antagonists of the estrogen receptor beta (ER-beta) signaling pathway - cell viability counter screen (AID 1259382); note: nearly all actives have a fitted effect of over 55% in size; note: potency is the fitted concentration of half-maximal effect
How it was run: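 Agonist-stimulated (1nM E2) ER-beta-UAS-bla HEK293T cells are incubated with library compounds for 16 hr at 37C. Cell viability is then assessed in the reporter-assay wells by adding CellTiter-Glo and reading luminescence after 30 min.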

[5] = qHTS assay to identify small molecule agonists or antagonists of the thyroid stimulating hormone receptor (TSHR) signaling pathway - wild type cell line counter screen (AID 1259384; calls by dose curve)
How it was run: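 Wild-type HEK293 cells were plated 18 h at 37 C/5% CO2, pin-dosed with compound plus Ro20-1724 medium, held 30 min at room temperature, then given cAMP-d2 and anti-cAMP-cryptate; fluorescence was read after 1 h. Fifteen concentrations, triplicate.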

[6] = target: Thyrotropin receptor (Homo sapiens) (UniProt P16473); assay: qHTS assay to identify small molecule antagonists of the thyroid stimulating hormone receptor (TSHR) signaling pathway (AID 1259385; calls by dose curve; note: nearly all actives have a fitted effect of over 20% in size; note: potency is the fitted concentration of half-maximal effect)
Thyrotropin receptor (Homo sapiens), sequence (P16473 whole entry, looked up): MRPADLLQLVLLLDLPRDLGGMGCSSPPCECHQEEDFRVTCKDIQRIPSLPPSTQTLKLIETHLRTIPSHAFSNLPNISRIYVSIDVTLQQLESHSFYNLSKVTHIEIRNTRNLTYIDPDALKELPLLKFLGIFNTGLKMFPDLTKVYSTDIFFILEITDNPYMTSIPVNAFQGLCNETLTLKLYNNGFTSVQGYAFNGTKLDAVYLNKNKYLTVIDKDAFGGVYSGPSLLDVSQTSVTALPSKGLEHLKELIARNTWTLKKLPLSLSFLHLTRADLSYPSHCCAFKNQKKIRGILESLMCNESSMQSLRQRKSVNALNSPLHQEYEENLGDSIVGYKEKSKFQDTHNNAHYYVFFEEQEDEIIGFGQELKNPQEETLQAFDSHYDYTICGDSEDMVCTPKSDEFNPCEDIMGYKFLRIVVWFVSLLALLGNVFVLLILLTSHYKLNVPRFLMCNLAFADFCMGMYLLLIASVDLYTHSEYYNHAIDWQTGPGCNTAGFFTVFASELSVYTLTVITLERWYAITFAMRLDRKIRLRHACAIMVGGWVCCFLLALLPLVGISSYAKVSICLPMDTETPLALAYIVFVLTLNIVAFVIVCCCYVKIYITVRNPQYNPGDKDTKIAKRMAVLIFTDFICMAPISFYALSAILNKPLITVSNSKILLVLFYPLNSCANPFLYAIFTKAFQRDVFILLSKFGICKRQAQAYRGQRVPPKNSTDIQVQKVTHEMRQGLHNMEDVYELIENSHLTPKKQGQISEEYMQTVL
How it was run: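 TSHR-HEK293 cells were plated and held 18 h at 37C/5% CO2, then given compound plus Ro20-1724 and stimulated with TSH at 1.5 ng/mL final. After 30 min at room temperature, cAMP was detected with cAMP-d2/anti-cAMP-cryptate (1 h) by fluorescence.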

[7] = qHTS assay to identify small molecule agonists of the estrogen receptor alpha (ER-alpha) signaling pathway in the presence of an antagonist - cell viability counter screen (AID 1259386);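 note: cells exposed to compounds for 22 h at 37 °C before the viability read; nearly all actives have a fitted effect of over 30% in size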; note: potency is the fitted concentration of half-maximal effect
How it was run: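 ICI-182,780 at 10.0nM final accompanies the compound titration (15 concentrations, 22hr, 37C) on VM7Luc4E2 cells. The CellTiter-Fluor fluorescence readout runs in the same wells as the luciferase assay.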

[8] = target: Progesterone receptor (Homo sapiens) (UniProt P06401); assay: qHTS assay to identify small molecule agonists of the progesterone receptor (PR) signaling pathway (AID 1346784; calls by dose curve; note: nearly all actives have a fitted effect of over 30% in size)
Progesterone receptor (Homo sapiens), sequence (P06401 whole entry, looked up): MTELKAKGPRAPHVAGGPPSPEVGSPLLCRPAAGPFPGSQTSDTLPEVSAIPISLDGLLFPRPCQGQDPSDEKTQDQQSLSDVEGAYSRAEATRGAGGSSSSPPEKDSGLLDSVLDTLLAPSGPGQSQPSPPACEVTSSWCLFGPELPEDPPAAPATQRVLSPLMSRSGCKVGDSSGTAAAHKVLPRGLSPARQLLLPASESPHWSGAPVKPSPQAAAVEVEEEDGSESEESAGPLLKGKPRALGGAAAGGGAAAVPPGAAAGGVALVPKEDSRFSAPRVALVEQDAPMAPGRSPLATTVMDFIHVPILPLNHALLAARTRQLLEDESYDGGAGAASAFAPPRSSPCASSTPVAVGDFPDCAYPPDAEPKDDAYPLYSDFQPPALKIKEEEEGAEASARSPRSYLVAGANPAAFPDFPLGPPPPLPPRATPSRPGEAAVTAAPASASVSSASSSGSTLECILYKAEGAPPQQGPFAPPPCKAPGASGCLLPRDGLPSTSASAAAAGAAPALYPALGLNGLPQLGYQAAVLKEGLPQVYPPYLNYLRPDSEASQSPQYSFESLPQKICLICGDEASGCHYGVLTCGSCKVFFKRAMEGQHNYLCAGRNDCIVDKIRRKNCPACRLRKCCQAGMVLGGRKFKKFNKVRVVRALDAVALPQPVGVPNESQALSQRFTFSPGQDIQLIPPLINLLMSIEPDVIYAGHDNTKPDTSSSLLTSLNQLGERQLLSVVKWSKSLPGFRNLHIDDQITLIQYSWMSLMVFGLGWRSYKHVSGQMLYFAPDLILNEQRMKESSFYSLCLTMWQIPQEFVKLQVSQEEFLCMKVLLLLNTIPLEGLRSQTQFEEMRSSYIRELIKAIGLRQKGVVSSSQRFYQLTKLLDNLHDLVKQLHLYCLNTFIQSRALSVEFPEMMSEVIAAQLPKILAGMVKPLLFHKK
How it was run: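 PR-UAS-bla HEK 293T cells carrying a UAS-driven beta-lactamase reporter were seeded in medium with 2% charcoal-stripped FBS, preincubated 6 hr at 37C, then exposed to compounds in DMSO for 16 hr; agonism was read by LiveBLAzer B/G FRET fluorescence.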

[9] = qHTS assay to identify small molecule antagonists of the progesterone receptor (PR) signaling pathway - cell viability counter screen (AID 1346798); note: nearly all actives have a fitted effect of over 50% in size; note: potency is the fitted concentration of half-maximal effect
How it was run: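 PR-UAS-bla HEK293T cells in medium with 2% charcoal-stripped FBS were treated with compounds plus R5020 for 16 hr at 37C. Cell viability was then read by CellTiter-Glo luminescence after 30 min at room temperature in the same wells.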

[10] = qHTS assay to identify small molecule agonists of the progesterone receptor (PR) signaling pathway - cell viability counter screen (AID 1346799; calls by dose curve; note: nearly all actives have a fitted effect of over 45% in size; note: potency is the fitted concentration of half-maximal effect)
How it was run: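 PR-UAS-bla HEK293T cells, 3,000 per well in medium with 2% charcoal-stripped FBS, were preincubated 6 hr at 37C, then exposed to compounds for 16 hr; viability was read as CellTiter-Glo luminescence after 30 min at room temperature.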

[11] = qHTS assay to identify small molecule antagonists of the TGF-beta/Smad signaling pathway - cell viability counter screen (AID 1346824); note: nearly all actives have a fitted effect of over 50% in size; note: potency is the fitted concentration of half-maximal effect
How it was run: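 SBE-bla HEK 293T cells were plated overnight at 37 C, then given compounds in DMSO plus TGF-beta1 (added as 0.25 ng/mL solution) for 5 hr. After the bla read, CellTiter-Glo was added to the same wells and luminescence read after 30 min at room temperature.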

[12] = qHTS assay to identify small molecule agonists of the TGF-beta/Smad signaling pathway - cell viability counter screen (AID 1346829); note: nearly all actives have a fitted effect of over 45% in size; note: potency is the fitted concentration of half-maximal effect
How it was run: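 After overnight seating at 37 C and 5% CO2, reporter cells got compounds for 5 hr and FRET substrate for 2 hr; cell viability then came from CellTiter-Glo luminescence.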

[13] = qHTS assay to identify small molecule agonists of the TGF-beta/Smad signaling pathway (AID 1346859; active = well fitted activation curve with a large enough effect in the signal ratio in the repeat runs, not every such curve was filed as active; the % refers to the signal ratio; note: series mostly up to about 77 µM)
How it was run: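 HEK 293T cells stably carrying a beta-lactamase reporter driven by the Smad binding element were seeded overnight, exposed to DMSO-dissolved compounds for 5 hr at 37 C, 5% CO2, then loaded with FRET substrate for 2 hr at room temperature.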

[14] = target: Thyrotropin-releasing hormone receptor (Homo sapiens) (UniProt P34981); assay: qHTS assay to identify small molecule antagonists of the thyrotropin-releasing hormone receptor (TRHR) signaling pathway (AID 1346877; active = well fitted inhibition curve with a large enough effect in the repeat runs, not every such curve was filed as active; note: series mostly up to about 51 µM)
Thyrotropin-releasing hormone receptor (Homo sapiens), sequence (P34981 whole entry, looked up): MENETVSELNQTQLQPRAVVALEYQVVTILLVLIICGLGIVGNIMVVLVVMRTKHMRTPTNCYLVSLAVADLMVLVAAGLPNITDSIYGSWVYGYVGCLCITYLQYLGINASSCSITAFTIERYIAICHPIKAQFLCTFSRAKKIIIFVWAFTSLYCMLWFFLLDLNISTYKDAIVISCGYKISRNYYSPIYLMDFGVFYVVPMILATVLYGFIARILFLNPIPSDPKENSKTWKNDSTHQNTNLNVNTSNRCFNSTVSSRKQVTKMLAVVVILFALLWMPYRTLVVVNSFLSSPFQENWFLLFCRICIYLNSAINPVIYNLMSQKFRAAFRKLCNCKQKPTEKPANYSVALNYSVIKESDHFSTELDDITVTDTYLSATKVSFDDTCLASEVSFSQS
How it was run: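 Screening used HEK293 cells engineered with TRHR, with a brief 5 min room-temperature compound exposure preceding addition of TRH to 1 nM. The read-out was kinetic calcium-dye fluorescence, concentration-response from 15 doses in triplicate.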

[15] = target: Estrogen receptor (Homo sapiens) (UniProt P03372); assay: qHTS assay to identify small molecule agonists of the estrogen receptor alpha (ER-alpha) signaling pathway in the presence of an antagonist (AID 1259383; calls by dose curve; note: nearly all actives have a fitted effect of over 15% in size; note: potency is the fitted concentration of half-maximal effect; for activation: top concentration of the series differs between compounds)
Estrogen receptor (Homo sapiens), sequence (P03372 whole entry, looked up): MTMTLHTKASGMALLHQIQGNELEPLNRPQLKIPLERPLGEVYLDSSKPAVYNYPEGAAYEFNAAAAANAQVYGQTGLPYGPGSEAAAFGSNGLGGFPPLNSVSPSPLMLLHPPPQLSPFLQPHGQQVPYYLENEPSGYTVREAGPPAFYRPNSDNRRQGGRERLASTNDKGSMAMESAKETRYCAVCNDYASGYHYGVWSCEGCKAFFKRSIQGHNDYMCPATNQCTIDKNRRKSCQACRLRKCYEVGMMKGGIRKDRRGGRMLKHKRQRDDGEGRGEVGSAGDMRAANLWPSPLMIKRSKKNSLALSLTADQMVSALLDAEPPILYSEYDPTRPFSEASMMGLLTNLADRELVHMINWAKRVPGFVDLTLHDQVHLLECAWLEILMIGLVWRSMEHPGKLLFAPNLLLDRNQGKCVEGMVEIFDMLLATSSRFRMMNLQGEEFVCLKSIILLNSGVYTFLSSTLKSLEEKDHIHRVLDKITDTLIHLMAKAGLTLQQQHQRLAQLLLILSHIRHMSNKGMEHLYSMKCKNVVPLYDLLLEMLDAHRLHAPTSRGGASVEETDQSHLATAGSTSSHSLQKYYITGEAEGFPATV
How it was run: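 Using VM7Luc4E2 cells seeded 24hr before treatment, antagonist ICI-182,780 (10.0nM final) was added, followed by compounds at 15 concentrations. Plates incubated 22hr; ONE-Glo luminescence quantified reporter activity.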

[16] = target: Progesterone receptor (Homo sapiens) (UniProt P06401); assay: qHTS assay to identify small molecule antagonists of the progesterone receptor (PR) signaling pathway (AID 1346795; active = well fitted inhibition curve with a large enough effect in the signal ratio in the repeat runs, not every such curve was filed as active; the % refers to the signal ratio; note: potency is the fitted concentration of half-maximal effect)
How it was run: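 PR-UAS-bla HEK293T cells carrying a UAS-driven beta-lactamase reporter were plated in medium with 2% charcoal-stripped FBS and rested 6 hr at 37C. Compounds were added with 1 nM R5020 (final) for 16 hr, then FRET substrate loaded 2 hr at room temperature.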

[17] = target: Thyrotropin-releasing hormone receptor (Homo sapiens) (UniProt P34981); assay: qHTS assay to identify small molecule agonists of the thyrotropin-releasing hormone receptor (TRHR) signaling pathway (AID 1346891; calls by dose curve; note: series mostly up to about 58 µM)
How it was run: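 TRHR-expressing HEK293 cells were plated 18 h at 37 °C/5% CO2, loaded with calcium dye 2 h at 37 °C, then given compound in DMSO; fluorescence was read kinetically for 3 min at 1 s intervals.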

[18] = target: Androgen receptor (Homo sapiens) (UniProt P10275); assay: qHTS assay to identify small molecule agonists of the androgen receptor (AR) signaling pathway in the presence of an antagonist (AID 1259381; calls by dose curve; note: nearly all actives have a fitted effect of over 15% in size)
Androgen receptor (Homo sapiens), sequence (P10275 whole entry, looked up): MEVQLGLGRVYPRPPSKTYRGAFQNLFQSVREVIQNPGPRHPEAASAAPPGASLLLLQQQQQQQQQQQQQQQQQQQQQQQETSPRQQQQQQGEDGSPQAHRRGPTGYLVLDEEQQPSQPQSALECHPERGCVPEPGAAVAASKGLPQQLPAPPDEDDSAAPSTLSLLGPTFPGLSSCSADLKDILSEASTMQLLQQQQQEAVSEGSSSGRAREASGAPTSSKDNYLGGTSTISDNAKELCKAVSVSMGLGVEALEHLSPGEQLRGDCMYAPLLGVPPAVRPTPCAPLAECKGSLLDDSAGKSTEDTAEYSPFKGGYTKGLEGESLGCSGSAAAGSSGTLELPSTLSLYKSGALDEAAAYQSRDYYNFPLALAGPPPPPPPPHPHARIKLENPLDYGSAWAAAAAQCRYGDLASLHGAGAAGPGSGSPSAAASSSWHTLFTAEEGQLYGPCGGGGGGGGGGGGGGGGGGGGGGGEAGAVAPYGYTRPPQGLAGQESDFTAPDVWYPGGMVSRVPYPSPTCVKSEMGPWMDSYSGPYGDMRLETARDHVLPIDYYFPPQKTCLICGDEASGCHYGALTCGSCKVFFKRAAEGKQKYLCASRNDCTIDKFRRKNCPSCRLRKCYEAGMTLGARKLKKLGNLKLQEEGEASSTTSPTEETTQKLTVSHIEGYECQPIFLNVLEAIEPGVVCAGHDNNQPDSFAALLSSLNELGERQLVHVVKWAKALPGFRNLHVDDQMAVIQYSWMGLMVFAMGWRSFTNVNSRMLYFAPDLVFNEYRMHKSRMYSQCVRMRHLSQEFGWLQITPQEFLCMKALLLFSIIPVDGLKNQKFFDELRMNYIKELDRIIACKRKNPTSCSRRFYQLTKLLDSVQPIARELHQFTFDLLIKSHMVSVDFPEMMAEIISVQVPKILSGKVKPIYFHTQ
How it was run: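 Using human MDA-kb2 cells with an MMTV promoter–luciferase construct (AR and GR response elements), agonist activity is scored under 3.0uM nilutamide (final) co-treatment; 16hr incubation, 37C, luminescence readout via ONE-Glo.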

CC1COc2c(N3CCN(C)CC3)c(F)cc3c(=O)c(C(=O)O)cn1c23 (stereo not drawn)
Potency [1]: inactive | Potency [2]: inactive | Potency [3]: inactive | Potency [4]: inactive | Potency [5]: inactive | Potency [6]: inactive | Potency [7]: inactive | Potency [8]: inactive | Potency [9]: inactive | Potency [10]: inactive | Potency [11]: inactive | Potency [12]: inactive | outcome [13]: inactive | Potency [14]: inactive

NCCO
Potency [1]: inactive and 15.4 µM (active) | Potency [2]: inactive | Potency [3]: inactive | Potency [4]: inactive | Potency [15]: inactive | Potency [5]: inactive | Potency [7]: inactive | Potency [8]: inactive | Potency [9]: inactive | Potency [10]: inactive | Potency [11]: inactive | Potency [12]: inactive | outcome [13]: inactive

Cc1cc(C2(c3cc(C)c(O)cc3C)OS(=O)(=O)c3ccccc32)c(C)cc1O
Potency [1]: inactive | Potency [2]: 54.5 µM (active) and 27.3 µM (active) | Potency [3]: inactive | Potency [4]: inactive | Potency [15]: 43.3 µM (active) and inactive | Potency [5]: inactive | Potency [6]: inactive | Potency [7]: 30.6 µM (active) and 21.7 µM (active) | Potency [8]: inactive | Potency [10]: inactive | Potency [11]: inactive | Potency [12]: inactive | outcome [13]: inactive

CC(COc1ccccc1)N(CCCl)Cc1ccccc1 (stereo not drawn)
Potency [1]: 43.3 µM (active) and inactive | Potency [2]: 55 µM (active) and 61.1 µM (active) | Potency [3]: 54.5 µM (active) | Potency [4]: inactive | Potency [5]: inactive | Potency [6]: inactive | Potency [7]: inactive | Potency [8]: inactive | Potency [16]: 30.6 µM (active) and 26.6 µM (active) | Potency [9]: inactive | Potency [10]: inactive | Potency [11]: inactive | Potency [12]: inactive | outcome [13]: inactive

COc1ccc(CCN2CCC(Nc3nc4ccccc4n3Cc3ccc(F)cc3)CC2)cc1
Potency [1]: 625 nM (active) and 3.35 µM (active) | Potency [2]: 17.6 µM (active) and 21.1 µM (active) | Potency [3]: 9.9 µM (active) and 23.7 µM (active) | Potency [4]: 9.9 µM (active) and 21.1 µM (active) | Potency [5]: inactive | Potency [6]: 31.3 µM (active) and inactive | Potency [7]: 39.4 µM (active) and inactive | Potency [8]: inactive | Potency [16]: 18.8 µM (active) | Potency [9]: 17.6 µM (active) and 23.7 µM (active) | Potency [10]: 14 µM (active) | Potency [11]: 39.8 µM (active) | Potency [12]: 44.6 µM (active) | outcome [13]: inactive | Potency [14]: inactive | Potency [17]: inactive

CCCC(=O)c1ccccc1
Potency [1]: inactive | Potency [2]: inactive | Potency [3]: inactive | Potency [18]: inactive | Potency [4]: inactive | Potency [5]: inactive | Potency [6]: inactive | Potency [7]: inactive | Potency [8]: inactive | Potency [16]: inactive | Potency [9]: inactive | Potency [10]: inactive | Potency [11]: inactive | Potency [12]: inactive | outcome [13]: inactive | Potency [14]: inactive | Potency [17]: inactive

CCCNC(C)C(=O)Nc1ccccc1C (stereo not drawn)
Potency [1]: inactive | Potency [2]: inactive | Potency [3]: inactive | Potency [4]: inactive | Potency [15]: inactive | Potency [5]: inactive | Potency [6]: inactive | Potency [7]: inactive | Potency [8]: inactive | Potency [9]: inactive | Potency [10]: inactive | Potency [11]: inactive | Potency [12]: inactive | outcome [13]: inactive | Potency [14]: inactive

CCC[C@H](N[C@@H](C)C(=O)N1[C@H](C(=O)O)C[C@@H]2CCCC[C@@H]21)C(=O)OCC
Potency [1]: inactive | Potency [2]: inactive | Potency [3]: inactive | Potency [4]: inactive | Potency [15]: inactive | Potency [5]: inactive | Potency [6]: inactive | Potency [7]: inactive | Potency [8]: inactive | Potency [9]: inactive | Potency [10]: inactive | Potency [11]: inactive | Potency [12]: inactive | outcome [13]: inactive

CCc1ccc(C(c2ccc(CC)cc2)C(Cl)Cl)cc1
Potency [1]: inactive | Potency [2]: inactive | Potency [3]: inactive | Potency [18]: inactive | Potency [4]: inactive | Potency [15]: inactive | Potency [5]: inactive | Potency [6]: inactive | Potency [7]: inactive | Potency [8]: inactive | Potency [9]: inactive | Potency [10]: inactive | Potency [11]: inactive | Potency [12]: inactive | outcome [13]: inactive | Potency [14]: inactive | Potency [17]: inactive

O=C(Oc1ccccc1)c1ccccc1O
Potency [1]: inactive and 54.5 µM (active) | Potency [2]: inactive | Potency [3]: inactive | Potency [4]: inactive | Potency [15]: inactive | Potency [5]: inactive | Potency [6]: inactive | Potency [7]: inactive | Potency [8]: inactive | Potency [16]: inactive | Potency [9]: inactive | Potency [10]: inactive | Potency [11]: inactive | Potency [12]: inactive | outcome [13]: inactive

Nc1nc2ccccc2[nH]1
Potency [1]: inactive | Potency [2]: inactive | Potency [3]: inactive | Potency [4]: inactive | Potency [15]: inactive | Potency [5]: inactive | Potency [7]: inactive | Potency [16]: inactive | Potency [9]: inactive | Potency [10]: inactive | Potency [11]: inactive | Potency [12]: inactive | outcome [13]: inactive | Potency [14]: inactive

CC(C)(c1ccccc1)c1ccc(Nc2ccc(C(C)(C)c3ccccc3)cc2)cc1
Potency [1]: inactive | Potency [2]: inactive | Potency [3]: inactive | Potency [4]: inactive | Potency [15]: inactive | Potency [5]: inactive | Potency [7]: inactive | Potency [11]: inactive | Potency [12]: inactive | outcome [13]: inactive | Potency [14]: inactive | Potency [17]: inactive

O=C1CC2(CCCC2)CC(=O)N1CCCCN1CCN(c2ncccn2)CC1
Potency [1]: 19.3 µM (active) and inactive | Potency [2]: inactive | Potency [3]: 4.86 µM (active) | Potency [4]: inactive | Potency [5]: inactive | Potency [6]: inactive | Potency [7]: inactive | Potency [8]: inactive | Potency [9]: inactive | Potency [10]: 5.45 µM (active) and inactive | Potency [11]: inactive | Potency [12]: inactive | outcome [13]: inactive | Potency [14]: inactive | Potency [17]: inactive

COc1cc(C(=S)N2CCOCC2)ccc1O
Potency [1]: inactive | Potency [2]: inactive | Potency [3]: inactive | Potency [18]: inactive | Potency [4]: inactive | Potency [15]: inactive | Potency [5]: inactive | Potency [7]: inactive | Potency [8]: inactive | Potency [9]: inactive | Potency [10]: inactive | Potency [11]: inactive | Potency [12]: inactive | outcome [13]: inactive
